In PubChem BioAssay (NCATS):
Inconclusive results are not listed. Activity calls are given as the source filed them. Unless noted, calls follow the shape of the dose curve; as a rule, active = well fitted curve in the direction sought with a large enough effect; inconclusive = small, poorly fitted or top-dose-only effect, or another doubt; inactive = no such curve, though single readings can be large; an effect the other way counts as inactive or inconclusive.

Legend:
[1] = biological target: Rap guanine nucleotide exchange factor 3 (Homo sapiens) (UniProt O95398); assay: Confirmatory qHTS for agonist of cAMP-regulated guanine nucleotide exchange factor 3 (EPAC1) (AID 1645881);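 also: EPAC1 catalysed release of BODIPY-GDP from Rap1B seen as fluorescence loss; 100% = effect of cAMP agonist control; nearly all actives have a fitted effect of over 75% in size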
[2] = biological target: Rap guanine nucleotide exchange factor 4 (Homo sapiens) (UniProt Q8WZA2); assay: Confirmatory qHTS for agonist of cAMP-regulated guanine nucleotide exchange factor 4 (EPAC2) (AID 1645884);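 also: nucleotide exchange releases bodipy-GDP from Rap1 and this lowers its fluorescence; % is scaled to controls: 0 for no effect and ±100 for the full control effect; nearly all actives have a fitted effect of over 65% in size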
[3] = biological target: Rap guanine nucleotide exchange factor 4 (Homo sapiens) (UniProt Q8WZA2); assay: Confirmatory qHTS for antagonist of cAMP-regulated guanine nucleotide exchange factor 4 (EPAC2) (AID 1645885); also: nearly all actives have a fitted effect of over 25% in size; also: potency is read from the fitted curve at half-maximal effect
[4] = biological target: Rap guanine nucleotide exchange factor 3 (Homo sapiens) (UniProt O95398); assay: Counterscreen qHTS for agonist of cAMP-regulated guanine nucleotide exchange factor 3 (EPAC1) (AID 1645889); also: % of control where 0% means no effect; nearly all actives have a fitted effect of over 40% in size
Procedure, shortened: (§1)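 Rap1B-BODIPY-GDP 250 nM + GDP 50 uM; cpds 7-pt, final 9.74 nM–152 uM (activator mode) or from 7.32 nM upwards (inhibitor mode); RT; FI 480/540 nm at 5 and 30 min, then ± cAMP, reread.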

[5] = biological target: Tumor susceptibility gene 101 protein (Homo sapiens) (UniProt Q99816); assay: qHTS Assay for Iinhibitors of HIV-1 Budding by Blocking the Interaction of PTAP/TSG101: Hit Validation (AID 651600); also: nearly all actives have a fitted effect of over 70% in size; also: potency is read from the fitted curve at half-maximal effect
Procedure, shortened: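 Compounds are added to the Tsg101 binding domain (10 uM final) in pH 7.5 HEPES buffer. FITC-PTAP peptide follows at 50 nM final. After 20 min at r.t., polarized FITC emission is measured.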

[6] = biological target: Rap guanine nucleotide exchange factor 3 (Homo sapiens) (UniProt O95398); assay: Counterscreen qHTS for antagonist of cAMP-regulated guanine nucleotide exchange factor 3 (EPAC1) (AID 1645888);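 also: fluorescence loss as bound BODIPY-GDP is released from Rap1B; % of control where 0% means no effect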
Procedure, shortened: as §1

[7] = qHTS for Inhibitors of the vitamin D receptor (VDR): Hit Validation using a Texas Red Assay (AID 602201); also: % is scaled to controls: 0 for no effect and ±100 for the full control effect
Procedure, shortened: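 After a 2-hour room-temperature incubation, polarization of Texas-Red emission was read (Ex 595 nm/Em 615 nm). Final mix contained 7 nM Texas Red, 1.5 uM VDR-LBD and LG19078.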

[8] = biological target: Lysosomal acid glucosylceramidase (Homo sapiens) (UniProt P04062); assay: Glucocerebrosidase-p2 (AID 348; in the data active = potency below about 10 µM; also: potency is read from the fitted curve at half-maximal effect); conditions: purified GBA, blue fluorogenic substrate, 40 min
Procedure, shortened: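 Compounds titrated from 0.6 nM upwards against 0.2 nM enzyme in pH 5.9 citric acid/KH2PO4, taurocholate, tween-20; blue fluorogenic substrate 80 uM, 40 min room temperature, stopped and read Ex 365/Em 440 for AC50.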

[9] = AP1 Signaling Pathway (AID 357; active = well fitted curve in either direction with a large enough effect, not every such curve was filed as active; also: % is scaled to controls: 0 for no effect and ±100 for the full control effect); conditions: ME-180 AP-1-bla reporter, EGF-induced, beta-lactamase ratio, 5 h; at 7.69 µM (top of the series) unless noted
Procedure, shortened: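 AP-1-bla ME-180 cells with beta-lactamase reporter under AP-1 response element, stimulated with EC50 EGF; compounds titrated, 5 hours at 37 degrees Celsius. CCF4 read at 460/530 nm ratio; positive and negative modulators judged by AC50.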

[10] = biological target: Cytochrome P450 1A2 (Homo sapiens) (UniProt P05177); assay: p450-cyp1a2 (AID 410; calls by dose curve; also: potency is read from the fitted curve at half-maximal effect)
Procedure, shortened: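 20nM CYP1A2 with 100uM Luciferin-ME (at Km) in 100mM KPO4; compound preincubated 10 min, NADPH regeneration added, 60 min at room temperature. Luciferin quantified by luminescence after detection reagent; normalized to 57 uM furafylline.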

[11] = NFAT Signaling Pathway (AID 444; active = well fitted curve in either direction with a large enough effect, not every such curve was filed as active;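 also: carbachol stimulus at about its EC50 of 1 µM final; % is scaled to controls: 0 for no effect and ±100 for the full control effect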); conditions: Jurkat NFAT-bla M1, carbachol, beta-lactamase ratio, 5 h; at 7.69 µM (top of the series) unless noted
Procedure, shortened: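 Read-out: CCF4 FRET ratio (460 nm/530 nm) after 1 h RT dye loading, used for %activity and AC50 from titration series. Cells: Jurkat NFAT-β-lactamase/M1 line, treated with compound plus 1 uM carbachol for 5 h, 37 °C.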

[12] = biological target: Glucocorticoid receptor (Homo sapiens) (UniProt P04150); assay: GR-GFP Redistribution (AID 450;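 active = compounds whose dose series gives a full or clear partial fitted curve of increased nuclear translocation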; also: potency is read from the fitted curve at half-maximal effect); conditions: U2OS GR-GFP nuclear translocation, laser cytometry, 2 h
[13] = biological target: Glucocorticoid receptor (Homo sapiens) (UniProt P04150); assay: GR-EFC Redistribution (AID 451; calls by dose curve; also: potency is read from the fitted curve at half-maximal effect); conditions: CHO-K1 GR-EFC translocation, beta-gal luminescence, 2 h
Procedure, shortened: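 Translocation of GR-ED fusion to nuclear EA restores b-gal, read by luminescence after 1 h room-temperature detection. Engineered CHO-K1 biosensor cells, 1,000/well, exposed 2 h at 37 C to titrations up to 46 uM final.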

[14] = biological target: Mitogen-activated protein kinase 10 (Mus musculus) (UniProt Q61831); assay: JNK3 AlphaScreen Assay (AID 530; active = well fitted curve in either direction with a large enough effect, not every such curve was filed as active;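 also: kinase came from lysate of stimulated human HepG2 cells; signal reports phosphorylation of biotinylated GST-cJun 1-79 at Ser73 with 10 µM ATP; % is scaled to controls: 0 for no effect and ±100 for the full control effect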)
Procedure, shortened: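 Compound titrations were preincubated 15 minutes at room temperature with substrate, antibody and pre-activated JNK3-containing HepG2 lysate. Reactions were started with 10 uM ATP and stopped with EDTA-containing bead buffer for AlphaScreen detection.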

[15] = biological target: Cytochrome P450 3A4 (Homo sapiens) (UniProt P08684); assay: qHTS Assay for Activators of Cytochrome P450 3A4 (AID 885); also: nearly all actives have a fitted effect of over 65% in size
Procedure, shortened: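 Human CYP3A4 (20 nM) with Luciferin-PPXE at 25 uM (its KM) in 200 mM KPO4; 10 min compound preincubation, then NADPH regeneration and 60 min reaction at RT. Luciferin read by luminescence; normalized to 57 uM ketoconazole full inhibition.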

[16] = Stat Signaling Pathway (AID 446; active = well fitted curve in either direction with a large enough effect, not every such curve was filed as active)
Procedure, shortened: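 ME-180 cells carrying a SIE-driven beta-lactamase reporter are stimulated with 40 pM IL-6 for 5 h at 37C in the presence of compound. The 460/530 nm FRET substrate ratio is read after 2.5 h at RT. Data are normalised to 300 pM IL-6 and to 125 nM JAK inhibitor controls.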

[17] = biological target: 3',5'-cyclic-AMP phosphodiesterase 4B (Homo sapiens) (UniProt Q07343); assay: qHTS Assay for Inhibitors of PDE-IV (AID 607; active = well fitted activation curve with a large enough effect in the main read-out, with a control signal flat, not every such curve was filed as active; also: % of control where 0% means no effect)
Procedure, shortened: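 HEK293 ACTOne cells with CNG channel (1000/well), endogenous PDE4; membrane potential dye, compounds up to 22.9 uM final. Fluorescence Ex 535/Em 590; RO 20-1724 (100 uM final) as reference.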

Sequence of Rap guanine nucleotide exchange factor 3 (Homo sapiens) (O95398 whole entry, looked up): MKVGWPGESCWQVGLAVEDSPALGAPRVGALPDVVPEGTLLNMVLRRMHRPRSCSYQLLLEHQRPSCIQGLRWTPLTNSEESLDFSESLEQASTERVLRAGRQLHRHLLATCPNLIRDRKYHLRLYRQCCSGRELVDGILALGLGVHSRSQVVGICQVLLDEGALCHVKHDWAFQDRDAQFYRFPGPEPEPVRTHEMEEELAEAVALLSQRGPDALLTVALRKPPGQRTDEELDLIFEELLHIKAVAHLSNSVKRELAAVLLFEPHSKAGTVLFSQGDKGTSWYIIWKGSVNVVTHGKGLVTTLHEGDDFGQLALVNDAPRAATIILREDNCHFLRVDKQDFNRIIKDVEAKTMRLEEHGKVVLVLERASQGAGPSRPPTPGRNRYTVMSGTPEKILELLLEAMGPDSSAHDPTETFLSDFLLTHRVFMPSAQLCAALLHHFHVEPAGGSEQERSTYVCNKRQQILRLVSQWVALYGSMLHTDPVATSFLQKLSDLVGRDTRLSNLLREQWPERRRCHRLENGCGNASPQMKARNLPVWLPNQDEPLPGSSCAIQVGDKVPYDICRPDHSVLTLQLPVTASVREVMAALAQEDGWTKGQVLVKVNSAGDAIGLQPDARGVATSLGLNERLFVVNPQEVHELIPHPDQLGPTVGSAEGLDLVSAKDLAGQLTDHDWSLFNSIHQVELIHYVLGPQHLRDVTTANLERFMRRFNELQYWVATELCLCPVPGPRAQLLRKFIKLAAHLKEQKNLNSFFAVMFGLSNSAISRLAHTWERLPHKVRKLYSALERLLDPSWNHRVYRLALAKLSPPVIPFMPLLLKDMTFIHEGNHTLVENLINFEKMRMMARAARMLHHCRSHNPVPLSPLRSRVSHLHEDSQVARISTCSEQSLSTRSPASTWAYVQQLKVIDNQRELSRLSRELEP
Sequence of Rap guanine nucleotide exchange factor 4 (Homo sapiens) (Q8WZA2 whole entry, looked up): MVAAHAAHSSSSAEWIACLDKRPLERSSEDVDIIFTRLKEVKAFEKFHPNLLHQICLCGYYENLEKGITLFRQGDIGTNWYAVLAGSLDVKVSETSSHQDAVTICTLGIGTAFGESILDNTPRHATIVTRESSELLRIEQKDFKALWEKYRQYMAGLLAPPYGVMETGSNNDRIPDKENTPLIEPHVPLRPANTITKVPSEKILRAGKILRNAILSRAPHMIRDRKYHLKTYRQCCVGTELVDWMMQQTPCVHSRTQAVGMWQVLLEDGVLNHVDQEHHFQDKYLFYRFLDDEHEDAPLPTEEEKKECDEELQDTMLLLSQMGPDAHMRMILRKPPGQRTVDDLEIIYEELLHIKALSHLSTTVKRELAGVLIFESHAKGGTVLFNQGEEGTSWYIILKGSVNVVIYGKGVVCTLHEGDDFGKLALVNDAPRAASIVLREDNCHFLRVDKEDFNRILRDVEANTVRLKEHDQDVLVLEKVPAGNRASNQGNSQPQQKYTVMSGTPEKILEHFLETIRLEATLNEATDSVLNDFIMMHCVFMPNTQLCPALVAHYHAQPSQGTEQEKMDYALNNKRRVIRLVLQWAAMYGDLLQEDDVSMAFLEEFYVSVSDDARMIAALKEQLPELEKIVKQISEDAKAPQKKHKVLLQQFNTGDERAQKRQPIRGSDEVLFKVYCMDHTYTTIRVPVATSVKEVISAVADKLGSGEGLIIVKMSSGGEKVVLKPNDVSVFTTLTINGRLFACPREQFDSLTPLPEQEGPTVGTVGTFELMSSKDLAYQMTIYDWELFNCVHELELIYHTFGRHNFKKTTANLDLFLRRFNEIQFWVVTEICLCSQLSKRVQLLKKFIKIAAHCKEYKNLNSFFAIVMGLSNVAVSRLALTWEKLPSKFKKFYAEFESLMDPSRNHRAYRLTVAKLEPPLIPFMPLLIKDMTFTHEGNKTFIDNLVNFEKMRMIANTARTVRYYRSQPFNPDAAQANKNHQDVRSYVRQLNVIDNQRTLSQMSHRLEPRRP
Sequence of Cytochrome P450 3A4 (Homo sapiens) (P08684 whole entry, looked up): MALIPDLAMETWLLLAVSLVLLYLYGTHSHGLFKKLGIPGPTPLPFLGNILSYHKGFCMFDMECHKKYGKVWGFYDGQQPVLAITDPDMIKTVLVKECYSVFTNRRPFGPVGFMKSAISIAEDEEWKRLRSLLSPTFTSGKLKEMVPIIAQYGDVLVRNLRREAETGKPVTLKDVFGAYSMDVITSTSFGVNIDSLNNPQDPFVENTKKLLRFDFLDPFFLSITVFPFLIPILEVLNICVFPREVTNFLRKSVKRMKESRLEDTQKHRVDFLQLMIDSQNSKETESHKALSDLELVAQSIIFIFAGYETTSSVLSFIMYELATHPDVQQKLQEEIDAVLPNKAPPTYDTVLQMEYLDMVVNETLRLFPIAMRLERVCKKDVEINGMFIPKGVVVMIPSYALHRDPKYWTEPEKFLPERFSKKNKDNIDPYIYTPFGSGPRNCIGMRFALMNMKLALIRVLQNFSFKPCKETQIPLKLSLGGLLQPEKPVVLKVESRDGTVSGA
Sequence of Cytochrome P450 1A2 (Homo sapiens) (P05177 whole entry, looked up): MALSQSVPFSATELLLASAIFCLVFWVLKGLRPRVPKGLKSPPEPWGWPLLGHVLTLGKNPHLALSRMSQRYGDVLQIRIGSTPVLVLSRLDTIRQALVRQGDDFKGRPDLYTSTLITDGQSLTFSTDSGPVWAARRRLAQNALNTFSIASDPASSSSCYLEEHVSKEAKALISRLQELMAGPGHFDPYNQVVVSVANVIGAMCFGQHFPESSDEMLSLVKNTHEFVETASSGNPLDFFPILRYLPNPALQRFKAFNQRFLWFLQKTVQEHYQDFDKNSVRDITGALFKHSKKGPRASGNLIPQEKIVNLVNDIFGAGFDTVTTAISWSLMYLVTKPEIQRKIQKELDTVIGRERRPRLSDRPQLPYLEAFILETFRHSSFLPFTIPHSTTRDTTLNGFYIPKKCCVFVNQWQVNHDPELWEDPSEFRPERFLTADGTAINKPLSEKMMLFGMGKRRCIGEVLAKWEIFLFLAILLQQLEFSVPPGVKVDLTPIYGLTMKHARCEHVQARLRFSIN
Sequence of Glucocorticoid receptor (Homo sapiens) (P04150 whole entry, looked up, the tested form may be a part): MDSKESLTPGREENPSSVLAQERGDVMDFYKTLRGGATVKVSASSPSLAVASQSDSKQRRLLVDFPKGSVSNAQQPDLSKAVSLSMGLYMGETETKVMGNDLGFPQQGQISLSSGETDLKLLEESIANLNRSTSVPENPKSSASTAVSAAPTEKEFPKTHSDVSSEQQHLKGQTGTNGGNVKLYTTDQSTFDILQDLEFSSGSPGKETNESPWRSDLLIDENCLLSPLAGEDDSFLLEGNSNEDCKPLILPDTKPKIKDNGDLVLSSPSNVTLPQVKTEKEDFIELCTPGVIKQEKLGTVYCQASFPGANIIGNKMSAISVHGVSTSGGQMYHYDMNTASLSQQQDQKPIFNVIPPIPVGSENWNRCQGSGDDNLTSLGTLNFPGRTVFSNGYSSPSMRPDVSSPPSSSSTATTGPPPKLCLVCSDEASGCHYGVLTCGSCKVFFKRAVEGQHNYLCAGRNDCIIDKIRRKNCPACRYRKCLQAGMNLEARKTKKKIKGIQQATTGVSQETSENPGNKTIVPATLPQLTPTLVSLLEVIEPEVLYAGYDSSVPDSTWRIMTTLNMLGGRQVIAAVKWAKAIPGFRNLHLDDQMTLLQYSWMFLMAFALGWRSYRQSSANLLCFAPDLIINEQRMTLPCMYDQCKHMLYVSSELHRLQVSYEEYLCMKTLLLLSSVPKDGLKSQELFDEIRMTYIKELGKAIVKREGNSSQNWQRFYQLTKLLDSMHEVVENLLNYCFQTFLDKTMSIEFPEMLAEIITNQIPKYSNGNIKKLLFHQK
Sequence of Lysosomal acid glucosylceramidase (Homo sapiens) (P04062 whole entry, looked up): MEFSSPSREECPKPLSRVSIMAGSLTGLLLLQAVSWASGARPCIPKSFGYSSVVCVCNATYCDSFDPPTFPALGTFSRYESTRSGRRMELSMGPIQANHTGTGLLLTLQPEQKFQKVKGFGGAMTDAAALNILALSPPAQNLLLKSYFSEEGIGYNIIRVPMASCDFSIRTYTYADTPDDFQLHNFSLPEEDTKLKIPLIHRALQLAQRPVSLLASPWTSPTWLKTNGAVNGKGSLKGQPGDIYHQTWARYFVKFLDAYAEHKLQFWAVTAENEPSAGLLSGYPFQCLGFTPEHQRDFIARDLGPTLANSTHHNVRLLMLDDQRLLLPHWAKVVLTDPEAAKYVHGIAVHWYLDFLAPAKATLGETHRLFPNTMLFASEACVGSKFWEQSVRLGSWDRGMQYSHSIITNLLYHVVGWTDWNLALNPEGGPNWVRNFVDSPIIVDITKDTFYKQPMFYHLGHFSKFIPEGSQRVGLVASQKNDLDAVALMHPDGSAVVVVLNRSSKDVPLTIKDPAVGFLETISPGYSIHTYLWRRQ
Sequence of Tumor susceptibility gene 101 protein (Homo sapiens) (Q99816 whole entry, looked up, the tested form may be a part): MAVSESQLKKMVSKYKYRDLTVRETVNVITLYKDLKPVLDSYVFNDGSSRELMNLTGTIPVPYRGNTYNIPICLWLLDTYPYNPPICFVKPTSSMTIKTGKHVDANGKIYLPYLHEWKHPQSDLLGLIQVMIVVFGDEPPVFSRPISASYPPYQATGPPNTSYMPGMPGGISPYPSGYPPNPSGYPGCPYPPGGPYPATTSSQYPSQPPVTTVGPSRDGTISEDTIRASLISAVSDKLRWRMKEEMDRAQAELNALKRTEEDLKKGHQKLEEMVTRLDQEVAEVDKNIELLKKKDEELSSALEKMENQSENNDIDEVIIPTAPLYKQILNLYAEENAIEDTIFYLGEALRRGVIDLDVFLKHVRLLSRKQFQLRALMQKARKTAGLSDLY

O=[N+]([O-])CC(c1ccccc1)c1c[nH]c2ccccc12 (configuration not stated)
inactive: Potency [1] | Potency [2] | Potency [4]
active: Potency [3] 21.3 µM

Cc1c2ccccc2nc2c(F)c(NC(C)C)c(F)c(F)c12
inactive: Potency [5] | Potency [1] | Potency [2] | Potency [3] | Potency [6]

COc1ccc(CCn2c(=N)c(C(=O)NC3CCCCC3)cc3c(=O)n4ccccc4nc32)cc1
inactive: Potency [1] | Potency [2] | Potency [3] | Potency [4]

C/C(=N\NS(=O)(=O)c1ccc(C(C)(C)C)cc1)c1ccccc1
inactive: Potency [1] | activation [2] 13.7% [at 17.1 µM, percent relative to cAMP agonist control] | Potency [3] | activation [4] 25% [at 30.8 µM]

CCc1nc2ccc(C(=O)Nc3ccc(NC(C)=O)cc3)cn2c1N(C)CCC(C)C
inactive: Potency [1] | Potency [2] | Potency [3] | Potency [4]

C/C(=N\NC(=O)c1ccc(N/N=C(\C)c2ccc(O)cc2)cc1)c1ccc(O)cc1
inactive: Potency [1] | activation [2] 15.6% [at 17.1 µM, percent relative to cAMP agonist control] | Potency [3] | activation [4] 11.7% [at 30.8 µM]

COc1ccc(OC)c2c1C(=O)c1ccccc1C2=O
inactive: Potency [1] | Potency [2] | Potency [3] | Potency [6]
active: Potency [5] 14.6 µM

O=C1C(Cl)=C(NS(=O)(=O)c2ccc([N+](=O)[O-])cc2)C(=O)c2ccccc21
inactive: Potency [7] | Potency [1] | activation [2] 8.93% [at 17.1 µM, percent relative to cAMP agonist control] | Potency [3] | activity change, negative = inhibition [6] 11.7% [at 30.8 µM]

COCOCCn1cc(CN2CCS(=O)(=O)N(Cc3ccc(-c4ccc(F)cc4)cc3)C(CC(C)C)C2=O)nn1 (configuration not stated)
inactive: Potency [1] | Potency [2] | Potency [4]
active: Potency [3] 8.49 µM

CCCCCC(=O)N1c2ccccc2C(C)(c2ccccc2)CC1(C)C (configuration not stated)
inactive: Potency [1] | Potency [2] | Potency [3] | Potency [4]

Cc1occc1C(=O)N/N=C/C1=C(N2CCOCC2)C(=C/c2ccc(Cl)cc2Cl)/CC1
inactive: Potency [1] | Potency [2] | Potency [3] | Potency [4]

CC(C)(C)c1ccc(S(=O)(=O)NC(=O)C2(C)CCN2C(=O)Cc2ccc(-c3ccccc3)cc2)cc1 (configuration not stated)
inactive: Potency [1] | activation [2] -4.75% [at 17.1 µM, percent relative to cAMP agonist control] | Potency [3] | activation [4] 6.27% [at 30.8 µM]

COC(=O)c1ccccc1NC(=S)NC(=O)c1ccc(C)cc1
inactive: Potency [1] | activation [2] 2.96% [at 17.1 µM, percent relative to cAMP agonist control] | Potency [3] | activation [4] 7.2% [at 30.8 µM]

COc1ccc2sc(-c3ccc(SC)cc3)c(C#CC(C)(C)O)c2c1
inactive: Potency [1] | Potency [2] | Potency [3] | Potency [4]

CN(C)c1ncc2ncc(=O)n(Cc3cccs3)c2n1
inactive: Potency [8] > 11.4 µM | activity change, negative = inhibition [9] -12.8% | activity change, negative = inhibition [11] -18.4% | Potency [12] > 9.22 µM | Potency [13] > 46 µM | Potency [14] | outcome [15] | Potency [1] | Potency [2]
active: Potency [10] 1.58 µM | Potency [3] 39.3 µM

O=C(c1cc(C(F)(F)F)cc(C(F)(F)F)c1)N1CCC2(CCCN(c3ncccn3)C2)CC1
inactive: Potency [8] > 11.4 µM | activity change, negative = inhibition [9] -18.2% | outcome [16] | Potency [14] | Potency [17] | outcome [15] | Potency [1] | Potency [2]
active: Potency [10] 31.6 µM | Potency [3] 44.1 µM

CC(C)NC(=O)c1sc2nc(-c3cccs3)cc(-c3cccs3)c2c1N
inactive: Potency [1] | Potency [2] | Potency [6]

CCC[C@H]1CC(=O)C=C(c2ccsc2)ON1C(=O)OC(C)(C)C
inactive: Potency [1] | Potency [2] | Potency [3] | Potency [4]

O=C(Nc1ccc(Cl)cc1)Nc1ccccc1NS(=O)(=O)c1cccs1
inactive: Potency [1] | activation [2] 7.96% [at 17.1 µM, percent relative to cAMP agonist control] | Potency [3] | activation [4] 27.1% [at 30.8 µM]

Nc1ccc(N2CCCCC2)c2nonc12
inactive: Potency [1] | activation [2] -6.41% [at 17.1 µM, percent relative to cAMP agonist control] | Potency [3] | activation [4] 6.94% [at 30.8 µM]

CCOC(=O)c1nc(C)nc(Sc2n[nH]c(-c3cc(Cl)cc(Cl)c3)n2)c1C
inactive: Potency [1] | activation [2] 2.66% [at 17.1 µM, percent relative to cAMP agonist control] | Potency [3] | activation [4] 19.4% [at 30.8 µM]

CCN1CCN(c2ccc(S(=O)(=O)N3CCCCC3)cc2NC(=O)c2ccc([N+](=O)[O-])s2)CC1
inactive: Potency [1] | Potency [2] | Potency [6]
